From PubChem BioAssay (EPA / NIEHS)
The source made the active and inactive calls. Rule for the calls: active = hit-call score of the fitted dose curve at least 0.9, where 1 is the maximum; inactive = score below 0.9.

Assay: APR_HepG2_MitoMass_24hr: Apredica 24-hour HepG2 Assay for Mitochondrial Mass (AID 2282912)
Conditions: high-content imaging, actives raise or lower the signal
Experimental: APR_HepG2_24hr is a cell-based, multiplexed-readout assay that uses HepG2, a human liver cell line, with measurements taken at 24 hours after chemical dosing in a 384-well plate.APR_HepG2_MitoMass_24hr is one of 10 assay component(s) measured or calculated from the APR_HepG2_24hr assay. It is designed to make measurements of cell phenotype, a form of morphology reporter, as detected with fluorescence intensity signals by HCS Fluorescent Imaging technology.Data from the assay component APR_HepG2_MitoMass_24hr was analyzed into 1 assay endpoint. This assay endpoint, APR_HepG2_MitoMass_24hr, was analyzed with bidirectional fitting relative to DMSO as the negative control and baseline of activity. Using a type of morphology reporter, gain or loss-of-signal activity can be used to understand changes in the signaling. Furthermore, this assay endpoint can be referred to as a primary readout, because this assay has produced multiple assay endpoints where this one serves a signaling function. To generalize the intended target to other relatable targets, this assay endpoint is annotated to the cell morphology intended target family, where the subfamily is organelle conformation.
Cells were treated with dimethyl sulfoxide (DMSO) as a solvent control at a final concentration of 0.5% v/v or with compounds in DMSO with a resulting final DMSO concentration of 0.5% v/v. Compound treatment was done at concentrations of 0.39, 0.78, 1.56, 3.12, 6.24, 12.5, 25, 50, 100, and 200 uM in duplicate on each plate. Cells were treated with compounds for 1, 24, or 72 hr. Carbonyl […] m-chloro-phenylhydrazone (CCCP) and taxol were used as positive controls for mitochondrial function and cytoskeletal stability, respectively; DMSO served as the negative control for this experiment. Cells were fixed by the direct addition of 50 uL formaldehyde in Hank's Balanced Salt Solution (HBSS) to a final concentration of 3.7%. After incubation in the fixation medium for 30 min at room temperature (293-298 K), cells were rinsed twice with HBSS and treated with cell permeabilization buffer (16 uL of 0.5% Triton X-100) for 10 min at room temperature (293-298 K) before labeling. For mitochondrial membrane potential and mitochondrial measurements, pre-fixed cells were incubated with 50 uL of MitoTracker Red CMXRos (Invitrogen) at a concentration of 250 nM for 30 min before fixation. In the remaining cases, post-fixed cells were labeled by incubation with a multiplexed mixture of primary antibodies in HBSS for 60 min at room temperature (293-298 K) to detect immunoreactivity of c-Jun (1:500), phospho-histone H3 (1:100), phospho-histone H2A.x (1:200), p53 (1:400), alpha-tubulin (1:200) and Hoechst 33342 (2 ug/mL). Cells were labeled for multiplexed imaging on two separate plates: a) Hoechst 33342, MitoTracker Red, phospho-histone H3, and alpha-tubulin, and b) Hoechst 33342, phospho-histone H2A.x, and c-Jun. A final rinse with HBSS (50 uL) was performed before analysis. The primary and secondary antibodies for the proteins were phospho-histone H3 (rabbit anti-phospho-histone H3 and FITC-donkey anti-rabbit IgG), phospho-histone H2A.x (mouse anti-phospho-histone H2A.x and FITC-donkey anti-mouse IgG), c-Jun (rabbit anti-phospho-c-Jun and Cy3-donkey anti-rabbit IgG), p53 (sheep anti-p53 and Cy5-donkey anti-sheep IgG), alpha-tubulin (mouse anti-alpha-tubulin and Cy5-donkey anti-mouse IgG). These antibodies are available as the CellCiphr HepG2 assay kit (Millipore).Digital images of each well were captured using a Cellomics ArrayScan VTI (Thermo Scientific Cellomics) (0.8 NA objective, 0.63x optical coupler, and XF-93 filter set) at 20x magnification. The images were acquired using the autofocus feature of the ArrayScan instrument, which entails the following steps. First, the camera focuses on channel 1 (Hoechst 33342), where nuclei are identified. Second, a Z offset of 1 um is used for capturing mitochondria (MitoTracker Red). […]

SMILES	outcome
COc1cc(OC)nc(Sc2cccc(Cl)c2C(=O)O)n1	inactive
COP(=O)(OC)SCn1c(=O)oc2cc(Cl)cnc21	inactive
COP(=O)(OC)C(O)C(Cl)(Cl)Cl (stereo not given)	inactive
CCOP(=S)(Oc1cnc(C(C)(C)C)nc1)OC(C)C (stereo not given)	inactive
CNC(=O)ON=C(C)SC	inactive
CC(C)=CC1C(C(=O)OCN2C(=O)C3=C(CCCC3)C2=O)C1(C)C (stereo not given)	inactive
CC(C)N(C(=O)SCC(Cl)=C(Cl)Cl)C(C)C	inactive
CC(C)[C@H](C(=O)O[C@H](C#N)c1cccc(Oc2ccccc2)c1)c1ccc(Cl)cc1	inactive
CCc1cnc(C2=NC(C)(C(C)C)C(=O)N2)c(C(=O)O)c1 (stereo not given)	inactive
C[Si](Cn1cncn1)(c1ccc(F)cc1)c1ccc(F)cc1	inactive
CCCSP(=O)(OCC)SCCC	inactive
CN1COCN(Cc2cnc(Cl)s2)C1=N[N+](=O)[O-]	inactive
CSC1=N[C@@](C)(c2ccccc2)C(=O)N1Nc1ccccc1	inactive
Cc1ccn2nc(S(=O)(=O)Nc3c(F)cccc3F)nc2n1	inactive
CCOP(=O)(OCC)Oc1cc(C)nc(C(C)C)n1	inactive
CC1(C(=O)Nc2ccc(O)c(Cl)c2Cl)CCCCC1	inactive
CC(C1CC1)C(O)(Cn1cncn1)c1ccc(Cl)cc1 (stereo not given)	inactive
CSc1nnc(C(C)(C)C)c(=O)n1N	inactive
CCc1cccc(C)c1N(C(=O)CCl)C(C)COC (stereo not given)	inactive
CON=C(C(=O)OC)c1ccccc1CON=C(C)c1cccc(C(F)(F)F)c1	inactive

SMILES	outcome
CNc1cnn(-c2cccc(C(F)(F)F)c2)c(=O)c1Cl	inactive
C#CC(C)(C)NC(=O)c1cc(Cl)cc(Cl)c1	inactive
CCc1cccc(CC)c1N(COC)C(=O)CCl	inactive
Nc1nc(N)nc(NC2CC2)n1	inactive
CCCCOC(=O)c1ccccc1C(=O)O	inactive
Nc1c(Cl)cc([N+](=O)[O-])cc1Cl	inactive
CCCOCC(=Nc1ccc(Cl)cc1C(F)(F)F)n1ccnc1	inactive
S=C1NCCN1	inactive
CN(C)NC(=O)CCC(=O)O	inactive
CCOP(=O)(NC(C)C)Oc1ccc(SC)c(C)c1 (stereo not given)	inactive
C=C(C)[C@H]1Cc2c(ccc3c2O[C@@H]2COc4cc(OC)c(OC)cc4[C@@H]2C3=O)O1	inactive
COc1cccc(C(=O)NN(C(=O)c2cc(C)cc(C)c2)C(C)(C)C)c1C	inactive
CCCSP(=O)(OCC)Oc1ccc(Br)cc1Cl (stereo not given)	inactive
CCOP(=S)(OCC)Oc1ccc([N+](=O)[O-])cc1	inactive
CCOC(=O)CC(SP(=O)(OC)OC)C(=O)OCC (stereo not given)	inactive
CC(=NC#N)N(C)Cc1ccc(Cl)nc1	inactive
CC(COc1ccc(Oc2ccccc2)cc1)Oc1ccccn1 (stereo not given)	inactive
C[N+]1(C)CCCCC1	inactive
COc1ccc(C(=CC(=O)N2CCOCC2)c2ccc(Cl)cc2)cc1OC	inactive
COP(=O)(NC(C)=O)SC (stereo not given)	inactive
